Assay results published in PubChem BioAssay AID1345085 (National Center for Advancing Translational Sciences (NCATS), 2018).
Inconclusive results are not listed. Values without a mark were called inactive. Active and inactive are the calls of the source. The call rests on the fitted dose curve; in most records, active means well fitted cell-killing curve with a large enough effect; inconclusive means small, poorly fitted or top-dose-only effect, or effect the other way; inactive means no such curve, though single readings can be large or run the other way.
Further: nearly all actives have a fitted effect of over 55% in size.
On the % scale 0 is the no-effect control and ±100 the full control effect; potency means the concentration at half of the fitted maximal effect.

Each molecule was assayed on Tov-21-G (assay: Confirmatory qHTS for gynecologic anti-cancer compounds from libraries of approved drugs and bioactive compounds). Conditions: gynecologic cancer cell panel viability, ATPlite luminescence, 48 h; series mostly up to 57.7 µM; activity change, negative = viability loss: at the top concentration.
Method in brief: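 Cells (1,000/well) were plated, left 16 h at 37 C/5% CO2, then given compound at 11 concentrations (1:3) from 57.5 uM to 0.977 nM for 48 h. ATPlite luminescence after 15 min at room temperature gave IC50 values.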
For `CCOc1cc2ncc(C#N)c(Nc3ccc(F)c(Cl)c3)c2cc1NC(=O)/C=C/CN(C)C`, the Potency was 2170 nM (active).
In the case of `Nc1ccn([C@@H]2O[C@H](CO)[C@@H](O)C2(F)F)c(=O)n1`, the Potency is reported as 6110 nM (active).
`Cc1ccc(C(N)=O)cc1Nc1nccc(-c2cn(C(C)C)c3cnccc23)n1` was tested, and the Potency was 9680 nM (active).
With `CC(Oc1ccc2[nH]nc(/C=C/c3cnn(CCO)c3)c2c1)c1c(Cl)cncc1Cl` (configuration not stated) the Potency was 6110 nM (active).
For `c1cc(N[C@@H]2CCNC2)nc(-c2cnc3ccc(-c4cn[nH]c4)cn23)c1`, the Potency was 2430 nM (active).
In the case of `COc1cc2c(NC3CCN(C(C)C)CC3)nc(C3CCCCC3)nc2cc1OCCCN1CCCC1`, the Potency is reported as 10900 nM (active).
With `Cc1cnc(Nc2cccc(CN3CCOCC3)c2)nc1Nc1cccc(S(=O)(=O)NC(C)(C)C)c1` the Potency was 3060 nM (active).
With `COc1cc(-c2nn(C3CCC(N4CCN(C(C)=O)CC4)CC3)c3ncnc(N)c23)ccc1NC(=O)c1cc2ccccc2n1C` (configuration not stated) the Potency was 1090 nM (active).
With `Cc1cnc(Nc2ccc(OCCN3CCCC3)cc2)nc1Nc1cccc(S(=O)(=O)NC(C)(C)C)c1` the Potency was 1720 nM (active).
For `Cc1nc(Nc2n[nH]c3c2CN(C(=O)NC(CN(C)C)c2ccccc2)C3(C)C)c2sccc2n1` (configuration not stated), the Potency was 2430 nM (active).
`CCn1cc(-c2ccnc3[nH]c(-c4cccc(CN(C)C)c4)cc23)c(-c2ccc(NC(=O)N(C)C)cc2)n1` was tested, and the Potency was 7490 nM (active).
In the case of `NS(=O)(=O)OC[C@@H]1C[C@@H](n2ccc3c(N[C@H]4CCc5ccccc54)ncnc32)C[C@@H]1O`, the Potency is reported as 1720 nM (active).
`COC(C)(C)CCn1nc(Nc2c(C)cccc2C)c2cnc(Nc3ccc(OCCN4CCCC4)c(F)c3)nc21` was tested, and the Potency was 1370 nM (active).
In the case of `O=c1cc(CN2CCOCC2)occ1OCCCCCSc1ccnc2cc(C(F)(F)F)ccc12`, the “activity change, negative = viability loss” value is reported as -17.4%.
In the case of `COC(C(=O)N1Cc2[nH]nc(NC(=O)c3ccc(N4CCN(C)CC4)cc3)c2C1)c1ccccc1` (configuration not stated), the Potency is reported as 1370 nM (active).
In the case of `COCCOc1nc(-c2ccc(Cl)c(Cl)c2)n(-c2ccc(NC(=O)CCl)cc2)n1`, the Potency is reported as 1720 nM (active).
In the case of `CC(C)C[C@H](NC(=O)[C@@H](NC(=O)c1cccc(-c2ccccc2)n1)[C@@H](C)O)B(O)O`, the Potency is reported as 1720 nM (active).
For `CN(C[C@@H]1COCCO1)S(=O)(=O)Nc1ccc2ccc3ncc(-c4cnn(C)c4)cc3c(=O)c2c1`, the Potency was 17200 nM (active).
For `COc1cc2c(Nc3ccc(NC(=O)c4ccccc4)cc3)ncnc2cc1OCCCN1CCOCC1`, the Potency was 19300 nM (active).
For `CCS(=O)(=O)c1cccc(-c2cc(C(=O)NC3CCN(C)CC3)c(C)c3[nH]c4ncc(C)cc4c23)c1`, the Potency was 1500 nM (active).
With `Cc1cc(Nc2cc(N3CCN(C)CC3)nc(/C=C/c3ccccc3)n2)n[nH]1` the Potency was 1720 nM (active).
`O=C(/C=C/c1cccc(S(=O)(=O)Nc2ccccc2)c1)NO` was tested, and the Potency was 4730 nM (active).
For `Cc1ccc(C(=O)Nc2ccc(CN3CCN(C)CC3)c(C(F)(F)F)c2)cc1C#Cc1cnc2cccnn12`, the Potency was 1220 nM (active).
With `COc1cc2c(Oc3ccc(-c4cnc(Nc5ccc(F)cc5)n(C)c4=O)cc3F)ccnc2cc1OCCCN1CCOCC1` the Potency was 19300 nM (active).
With `Nc1nc(Cl)nc2c1ncn2C1OC(CO)C(O)C1F` (configuration not stated) the Potency was 3430 nM (active).
`COc1ccc(-c2cc3nccn3c(Nc3ncccc3C(N)=O)n2)cc1OC` was tested, and the Potency was 4850 nM (active).
In the case of `CN(NC(=O)CC(=O)NN(C)C(=S)c1ccccc1)C(=S)c1ccccc1`, the Potency is reported as 153 nM (active).
In the case of `NC(=O)Nc1cc(-c2cccc(F)c2)sc1C(=O)NC1CCCNC1` (configuration not stated), the Potency is reported as 3430 nM (active).
With `Cn1c(=O)c(F)c(Nc2ccc(I)cc2F)c2c(=O)n(CC(O)CO)cnc21` (configuration not stated) the Potency was 2730 nM (active).
With `Nc1ccccc1NC(=O)c1ccc(CNc2nccc(-c3cccnc3)n2)cc1` the Potency was 2430 nM (active).
In the case of `CCN1CCN(Cc2ccc(-c3cc4c(NC(C)c5ccccc5)ncnc4[nH]3)cc2)CC1` (configuration not stated), the Potency is reported as 1720 nM (active).
For `CC[C@@]1(O)C(=O)OCc2c1cc1n(c2=O)Cc2cc3c(CN(C)C)c(O)ccc3nc2-1`, the Potency was 5440 nM (active).
